Assay results: PubChem BioAssay AID624116 (National Center for Advancing Translational Sciences (NCATS), 2012)
Inconclusive results are not listed. Calls of active or inactive are those of the source. Calls follow the shape of the dose curve; as a rule, active = well fitted activation curve with a large enough effect; inconclusive = small, poorly fitted or top-dose-only effect; inactive = no such curve, though single readings can be large or run the other way.

Test: qHTS Assay for Rab9 Promoter Activators: Hit Validation Using Renilla Luciferase Read-Out for Rab9
Conditions: Huh7 Rab9 promoter Renilla luciferase reporter, 24 h; series mostly up to 76.9 µM
How it was run: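 Huh7 cells stably carrying promoter-luciferase reporter, exposed to compound for 24 h at 37 deg C. Luminescence read 10 min after adding luciferase detection reagent at room temperature.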
Potency is read from the fitted curve at half-maximal effect.

Potency, active:
Nc1ccc(C(=O)Nc2ccccc2N)cc1 16.4 µM
O=C(O)C1=CC[C@@H](c2ccc(Cl)cc2)N(S(=O)(=O)c2ccc(Cl)cc2)[C@H]1c1ccccc1 14.6 µM

Potency, inactive:
Brc1ccccc1-c1nnc(CSc2nnc3sc4ccccc4n23)o1
COc1cccc(NC(=O)CN2C(=O)CSc3ccc(S(=O)(=O)N4CCC(C)CC4)cc32)c1
Cc1ccccc1NC(=O)CSc1ccc(-c2cccnc2)nn1
Nc1nc(SCCO)[nH]c(=O)c1NC(=O)c1ccco1
COCc1cc(C)nc(N/N=C/c2ccc(-c3ccc(Cl)cc3[N+](=O)[O-])o2)c1C#N
NC(=O)COC(=O)c1ccc2noc(-c3ccccc3)c2c1
Cc1ccc(C(=O)Nc2nnc(S(=O)(=O)N3CCOCC3)s2)cc1
COC(=O)c1ccccc1NC(=O)c1ccc(-c2ccc(Br)cc2)o1
CCOCC(=O)Nc1c(C(=O)Nc2ccc3c(c2)OCCO3)oc2ccccc12
COc1ccc(C(=O)OCC(=O)N2CCCC2=O)c(OC)c1
CCCCc1cc(=O)oc2cc(OCC(=O)N3CCOCC3)ccc12
CC1=C(C(=O)OC2CCCC(C)C2)C(c2ccccc2)NC(=O)N1 (stereo not drawn)
CC(C)C(NC(=O)c1ccc([N+](=O)[O-])cc1Cl)C(=O)N1CCCC1 (stereo not drawn)
O=C(CCCN1C(=O)C(c2ccccc2)Oc2cccnc21)Nc1ccccc1Cl (stereo not drawn)
CC(C)(C)C(=O)NC(=S)Nc1ccccc1F
COc1ccc(C)cc1N(C(=O)CNC(=O)c1ccco1)C(C(=O)NC1CCCC1)c1cccnc1 (stereo not drawn)
CCC(C)(C)NC(=O)C(c1ccc(OC)cc1)N(Cc1cccs1)C(=O)CCC(=O)Nc1cc(C)on1 (stereo not drawn)
O=C(CCN1C(=O)c2ccccc2C1=O)Nc1ccc(-c2nc3ccccc3s2)cc1
Cc1nnc2n(c1=O)N=C(c1ccc(Cl)cc1)CS2
COC(=O)Nc1nc2ccc(Br)cc2s1
FC(F)(F)c1ccc(Nc2nnnc3ccccc23)cc1
Cc1ccc(C)c(Nc2cc(C)nc3ncnn23)c1
O=C(C[N+]1(CC#Cc2ccccc2)CCCCC1)c1ccccc1
CCOc1cc(C(=O)N=c2sccn2C)ccc1OC(F)F
Cc1nc(-c2ccc(S(=O)(=O)Oc3ccc(Cl)cc3Cl)s2)cs1
CCN(C(=O)COC(=O)c1ccc(C=O)cc1)c1c(N)n(Cc2ccccc2)c(=O)[nH]c1=O
O=C(C1COc2ccccc2O1)N1CCN(S(=O)(=O)c2ccccc2)CC1 (stereo not drawn)
Cc1ccc(NC(=O)c2ncc(Cl)c(Cl)c2Cl)cc1C
COc1cccc(C(C(=O)NC2CCCC2)N(CCC(C)C)C(=O)CCC(=O)Nc2cc(C)on2)c1 (stereo not drawn)
COC(=O)c1ccccc1NC(=O)c1cc(-c2cccs2)on1
COc1ccc(-c2nnc(SCC(=O)/C(C#N)=C(\C)N)o2)cc1
COc1ccc(-c2cc(C(=O)Nc3ccccc3F)on2)cc1
O=C(NCCc1c[nH]c2ccccc12)C(=O)NCC(c1ccco1)N1CCN(c2ccccc2F)CC1 (stereo not drawn)
CCCCCCC(=O)Nc1ccc(C(=O)N/N=C/c2cccnc2)cc1
CCCN(CCC)CCCNC(=O)c1cc2cc3ccc(Cl)cc3nc2o1
O=C(CCNC(=O)c1ccc(Br)o1)NCc1ccc(Cl)cc1
